Screens (PubChem BioAssay)
Tau FP inhib – blocks human tau fibril formation measured by polarization. P10636. K18 P301L tau heparin fibrillization, Alexa594 FP, 6 h. Potency, µM (highest dose often 57.7 µM), most hits filed as inhibitors. actives 0.39% (n = 280,000). AID 1468; note: nearly all actives have a fitted effect of over 55% in size
Target sequence (P10636 561-689 P618L limits assumed): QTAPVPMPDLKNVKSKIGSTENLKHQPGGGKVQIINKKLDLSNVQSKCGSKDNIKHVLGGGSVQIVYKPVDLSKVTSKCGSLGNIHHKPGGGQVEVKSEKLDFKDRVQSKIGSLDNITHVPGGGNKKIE
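Read-out: fluorescence polarization of Alexa 594-labeled tau (0.24 uM), 555 nm excitation, 632 nm emission. Mixtures held 15 uM unlabeled K18 P301L, compound and 20 uM heparin, pH 7 acetate buffer, incubated 6 hr at 37 C.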
HTT cytoprotect – cytoprotection in Huntington HTT-Q103 PC12 cell model. Potency, µM (doses to about 56.4 µM), actives largely listed as activators. actives 0.14% (n = 230,000). AID 1471. PC12 HTT-Q103 induced, cytoprotection, ATP luminescence, 40 h; note: nearly all actives have a fitted effect of over 45% in size
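Stable PC12 Q103-GFP cells in serum-supplemented, phenol red-free DMEM; induction by tebufenozide at 100 nM final; compound dose series; cell viability quantified luminescently from ATP.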
Tau ThT inhib – blocks human tau fibril formation measured by thioflavin T. recombinant tau K18 P301L, heparin-induced fibrillization, ThT fluorescence. Potency, µM (doses to about 57.4 µM), most hits filed as inhibitors. actives 2.1% (n = 270,000). AID 1460; note: nearly all actives have a fitted effect of over 55% in size
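Using a mix of unlabeled (15 uM) and Alexa 594-labeled (0.24 uM) tau K18 P301L, heparin-triggered fibrillization over 6 hr at 37 C was scored by ThT fluorescence.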
HttQ103 aggreg – reduces HttQ103-GFP aggregates in PC12 cells | PC12 HttQ103-GFP aggregates, Acumen cytometry, 40 h | Potency, µM (series often up to 46.1 µM), actives largely listed as inhibitors | actives 1.1% (n = 220,000) | AID 1688; note: nearly all actives have a fitted effect of over 60% in size
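Quantitative HTS on tebufenozide-induced (100 nM) PC12 cells stably expressing polyQ103 Huntingtin exon 1–GFP. Reduction of bright GFP aggregates, detected by laser scanning cytometry after lysis, identified actives across the titration.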
Tau fluor counter – counter-screen for tau fibril formation inhibitors; AID 1463; Potency, µM (doses to about 57.7 µM); tau K18 P301L (four-repeat tau fragment) Alexa594 fluorescence, heparin fibrillization; actives 0.93% (n = 280,000); note: nearly all actives have a fitted effect of over 55% in size
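Human K18 P301L tau (15 uM unlabeled plus 0.24 uM Alexa 594-labeled, final) in 100 mM sodium acetate pH 7 was mixed with compound and 20 uM heparin and incubated 6 hr at 37 C.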
Large screens that a line does not name were inactive; [ ] = another dose, or the depositor's remark. A selection: hits, their analogues and other compounds. The true share with any hit is near 3.7%. Calls come from the whole dose curve; as a rule, active = well fitted curve in the direction sought with a large enough effect; inconclusive = small, poorly fitted or top-dose-only effect, or another doubt; inactive = no such curve, though single readings can be large; an effect the other way counts as inactive or inconclusive.

COc1ccc(/C=N/NC(=O)C2C(=O)NCC2c2ccccc2)c(OC)c1 (stereo not given)	none (no result: HTT cytoprotect)
Oc1c(Cl)cc(Cl)c2c1NCCC2	Tau FP inhib inconclusive, Tau ThT inhib 14µM, HttQ103 aggreg inconclusive, Tau fluor counter inconclusive
O=[N+]([O-])c1ccc(N2CCCCC2)cc1N1CCOCC1	Tau ThT inhib inconclusive
Cc1cc(C)c(C)c(N=Nc2nc3ccccc3n2C)c1C	Tau ThT inhib 8.9µM, Tau fluor counter inconclusive
O=C(Nc1cccc(Cl)c1)c1cc(N=Nc2ccc([N+](=O)[O-])cc2Cl)ccc1O	Tau FP inhib 8.91µM, Tau ThT inhib 0.891µM, Tau fluor counter 1.12µM[quencher]
C/C=C/C=N/Nc1nc(-c2ccc([N+](=O)[O-])cc2)cs1	Tau ThT inhib 3.5µM, Tau fluor counter inconclusive
C=CCOC(=O)C1=C(C)NC(SC)=C(C#N)C1c1cccs1 (stereo not given)	none
COc1ccc(-c2nc(SCC(=O)Nc3ccc4c(c3)OCCO4)c(-c3ccc(C)cc3)[nH]2)cc1OC	Tau ThT inhib inconclusive, Tau fluor counter 7.94µM[quencher] (no result: HTT cytoprotect, HttQ103 aggreg)
Cn1c(=O)c2c(nc(NCCc3ccccc3)n2Cc2ccc(Cl)cc2)n(C)c1=O	Tau FP inhib inconclusive, Tau fluor counter inconclusive (no result: HTT cytoprotect, HttQ103 aggreg)
CNc1cc(N2CCN(S(=O)(=O)N(C)C)CC2)ccc1[N+](=O)[O-]	Tau ThT inhib 16µM (no result: HTT cytoprotect)
CCCC(=O)NC(c1ccc2c(c1)OCO2)c1cc(Cl)c2cccnc2c1O (stereo not given)	HttQ103 aggreg 2.8µM
COc1ccc(S(=O)(=O)N[C@H](C(=O)O)C(C)C)cc1	none
Cc1cc2n(n1)CCC(=O)N2Cc1ccc(C(=O)Nc2cccc(C(F)(F)F)c2)cc1	none (no result: HTT cytoprotect, HttQ103 aggreg)
CC(C)(C)CC(C)(C)c1ccc(OCCOCC[N+](C)(C)Cc2ccccc2)cc1	HttQ103 aggreg 28µM (no result: Tau ThT inhib)
CC(=O)c1ccc(NC(=O)c2ccc(-c3nc(COc4ccc(C)cc4)c(C)o3)cc2)cc1	none (no result: HTT cytoprotect, HttQ103 aggreg)
C[N@@+]1(CC[N@@+]2(C)CCC[C@H]2c2cccnc2)CCC[C@@H]1c1cccnc1	none (no result: Tau FP inhib, Tau ThT inhib, HttQ103 aggreg, Tau fluor counter)
O=C(Oc1c(Cl)cc(Cl)c2cccnc12)c1ccco1	Tau ThT inhib inconclusive, HttQ103 aggreg inconclusive
Oc1ccc2ccccc2c1C1Nc2cccc3cccc(c23)N1	Tau ThT inhib 28µM, HttQ103 aggreg inconclusive, Tau fluor counter 14µM[quencher]
O=C(Nc1ccccc1)N1CCCC(c2nc(-c3ccc(F)cc3)no2)C1 (stereo not given)	none
O=C(O)c1cccc(Cn2c(Cl)c(/C=N/Nc3ccccc3)sc2=O)c1	Tau FP inhib inconclusive, Tau ThT inhib 18µM, Tau fluor counter inconclusive
N=C(c1ccc2ccccc2c1)c1ccccc1Cc1ccccc1	none (no result: Tau FP inhib, Tau ThT inhib, HttQ103 aggreg, Tau fluor counter)
CCc1cc(SC#N)cc(C)c1NC(=O)CCl	none
Cc1cc(/C=C2/C(=O)NN(c3ccccc3)C2=O)c(C)n1-c1cccc(O)c1	Tau ThT inhib 13µM, Tau fluor counter inconclusive
Cc1ccc(NC(=O)C(Cc2ccccc2)N2Cc3ccccc3C2=O)cc1Cl (stereo not given)	Tau FP inhib inconclusive (no result: HTT cytoprotect, HttQ103 aggreg)
Cc1cc([N+](=O)[O-])cc2c1NC(c1ccccn1)C1CC=CC21 (stereo not given)	none
O=C(Nc1ccc(N2CCOCC2)cc1)c1ccc([N+](=O)[O-])cc1	Tau ThT inhib 2.82µM
CCOc1cc(C2C(C(=O)OC)=C(C)NC3=C2C(=O)c2ccccc23)c(Br)cc1O (stereo not given)	Tau ThT inhib 5µM, Tau fluor counter 14µM[quencher] (no result: HTT cytoprotect, HttQ103 aggreg)
CCOc1ccc(C(=O)/C=C/c2ccc(OC)c(OC)c2)cc1	Tau ThT inhib inconclusive
COc1cccc(-n2nc(C(=O)O)c3ccccc3c2=O)c1	none
CC(C)(C)C(=O)NCCCC(=O)O	none (no result: Tau FP inhib, Tau ThT inhib, Tau fluor counter)
CCOC(=O)c1c(NC(C)=O)c2c3c(sc2n1Cc1cc(C)ccc1C)CCCC3	none (no result: HTT cytoprotect, HttQ103 aggreg)
Cc1noc(C)c1-c1cc(NC2CCNCC2)ncn1	none (no result: Tau FP inhib, Tau ThT inhib, HttQ103 aggreg, Tau fluor counter)
Cc1nn(CC(=O)Nc2ccc(C(C)C)cc2)c(=O)c2c(C)n(-c3ccc(Cl)cc3)nc12	none (no result: HTT cytoprotect, HttQ103 aggreg)
Cc1ccc(N=N/C(=C\O)C(=O)c2ccncc2)cc1	Tau ThT inhib 28µM
Cc1cccc(CNc2cc(-c3cccnc3)ncn2)c1	none (no result: HttQ103 aggreg)
